In the supplement of paper PMC10849652:
About 7,900 targets were measured; listed, in parts, are those with a hit and a random draw of the rest. About 0.6% of all pairs of compound and target were hits. Values without a mark were called inactive.

What was measured:
Assay in all cases: log2 fold change, soluble protein after heating vs DMSO (PISA); higher = thermal stabilisation; K562 cells, 10 uM, 30 min; active = over 0.2 and 3.5 SD of the protein, either way, in both replicates (recomputed)
[1] = compound: CN1CCN(CCOc2cc(OC3CCOCC3)c3c(Nc4c(Cl)ccc5c4OCO5)ncnc3c2)CC1 [saracatinib]
Outline: (§1)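 Quantification of soluble protein used TMTpro 16plex LC-MS/MS, with channel sums equalised. Samples were the supernatant after 21,000xg for 90 min of pooled aliquots from K562 cells (2×10^6 cells/mL) treated with 10 μM compound for 30 min, heated for 3 min over 48°C-58°C, and extracted in PBS with 0.5% NP-40 at 4°C. Values, from duplicates, describe thermal stability against control samples on a log2 fold-change scale.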

[2] = compound: CN1CCN(c2nc(C3=C(c4c[nH]c5ccccc45)C(=O)NC3=O)c3ccccc3n2)CC1 [sotrastaurin]
Outline: as §1

[3] = compound: CN1CC[C@H](c2c(O)cc(O)c3c(=O)cc(-c4ccccc4Cl)oc23)[C@H](O)C1 [alvocidib]
Outline: as §1

[4] = compound: CN1CCc2c(c3ccccc3n2Cc2ccc(C(=O)NO)cc2)C1 [Tubastatin A]
Outline: as §1

[5] = compound: CNC(=O)C1=CC=CC=C1NC2=NC(=NC=C2Cl)NC3=C(C=C(C=C3)N4CCOCC4)OC
Outline: as §1

[6] = compound: CNC(=O)c1ccc(Nc2ncc(C(F)(F)F)c(NCc3nccnc3N(C)S(C)(=O)=O)n2)cc1 [defactinib]
Outline: as §1

[7] = compound: CNCc1ccc(-c2[nH]c3cc(F)cc4c3c2CCNC4=O)cc1 [rucaparib]
Outline: as §1

[8] = compound: CNc1nc(-c2ccc3c(N)n[nH]c3c2)cc(N2C[C@@H](C(=O)NC3CCCCC3)CC[C@H]2C)n1
Outline: as §1

[9] = compound: COC(=O)N[C@@H](C)CNc1nccc(-c2cn(C(C)C)nc2-c2cc(Cl)cc(NS(C)(=O)=O)c2F)n1 [encorafenib]
Outline: as §1

[10] = compound: COC(=O)[C@H](CCSC)NC(=O)C1=C(C=C(C=C1)NC[C@H](CS)N)C2=CC=CC=C2
Outline: as §1

[11] = compound: COC1=CC=C(C=C1)CN2C=CC3=C2C=C(C=C3)C(=O)NO
Outline: as §1

[12] = compound: CON(C)C(=O)N1N=C(c2cc(F)ccc2F)S[C@@]1(CCCN)c1ccccc1 [filanesib]
Outline: as §1

[13] = compound: CO[C@H]1C[C@@H]2CC[C@@H](C)[C@@](O)(O2)C(=O)C(=O)N2CCCC[C@H]2C(=O)O[C@H]([C@H](C)C[C@@H]2CC[C@H](n3cnnn3)[C@H](OC)C2)CC(=O)[C@H](C)/C=C(\C)[C@@H](O)[C@@H](OC)C(=O)[C@H](C)C[C@H](C)/C=C/C=C/C=C/1C [zotarolimus]
Outline: as §1

[14] = compound: COc1cc(C(=O)O)ccc1NC(=O)[C@@H]1N[C@@H](CC(C)(C)C)[C@](C#N)(c2ccc(Cl)cc2F)[C@H]1c1cccc(Cl)c1F [idasanutlin]
Outline: as §1

[15] = compound: COc1cc(Nc2ncc3c(n2)-c2ccc(Cl)cc2C(c2c(F)cccc2OC)=NC3)ccc1C(=O)O [alisertib]
Outline: as §1

[16] = compound: COc1cc2nc(-c3cc(F)ccc3O)nc(N[C@@H]3CNC[C@H]3C(C)(C)O)c2cc1OC
Outline: as §1

[17] = compound: COc1cc2ncnc(Nc3ccc(F)c(Cl)c3)c2cc1OCCCN1CCOCC1 [gefitinib]
Outline: as §1

[18] = compound: COc1cccc2cc(-c3nc([C@H]4CC[C@H](C(=O)O)CC4)n4ncnc(N)c34)[nH]c12
Outline: as §1

[19] = compound: CS(=O)(=O)CCNCc1ccc(-c2ccc3ncnc(Nc4ccc(OCc5cccc(F)c5)c(Cl)c4)c3c2)o1 [lapatinib]
Outline: as §1

[20] = compound: CS(=O)(=O)N1CCN(Cc2cc3nc(-c4cccc5[nH]ncc45)nc(N4CCOCC4)c3s2)CC1 [pictilisib]
Outline: as §1

Sequence of UniProt Q01081 (Q01081 whole entry, looked up): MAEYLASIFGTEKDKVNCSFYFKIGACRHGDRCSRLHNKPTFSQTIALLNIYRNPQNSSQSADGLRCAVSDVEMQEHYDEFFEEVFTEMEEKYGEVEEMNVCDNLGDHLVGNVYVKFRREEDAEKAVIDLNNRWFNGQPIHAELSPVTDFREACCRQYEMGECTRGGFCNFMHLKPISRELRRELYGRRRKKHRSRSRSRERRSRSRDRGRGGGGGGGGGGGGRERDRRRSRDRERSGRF
Sequence of UniProt Q9HAV4 (Q9HAV4 whole entry, looked up): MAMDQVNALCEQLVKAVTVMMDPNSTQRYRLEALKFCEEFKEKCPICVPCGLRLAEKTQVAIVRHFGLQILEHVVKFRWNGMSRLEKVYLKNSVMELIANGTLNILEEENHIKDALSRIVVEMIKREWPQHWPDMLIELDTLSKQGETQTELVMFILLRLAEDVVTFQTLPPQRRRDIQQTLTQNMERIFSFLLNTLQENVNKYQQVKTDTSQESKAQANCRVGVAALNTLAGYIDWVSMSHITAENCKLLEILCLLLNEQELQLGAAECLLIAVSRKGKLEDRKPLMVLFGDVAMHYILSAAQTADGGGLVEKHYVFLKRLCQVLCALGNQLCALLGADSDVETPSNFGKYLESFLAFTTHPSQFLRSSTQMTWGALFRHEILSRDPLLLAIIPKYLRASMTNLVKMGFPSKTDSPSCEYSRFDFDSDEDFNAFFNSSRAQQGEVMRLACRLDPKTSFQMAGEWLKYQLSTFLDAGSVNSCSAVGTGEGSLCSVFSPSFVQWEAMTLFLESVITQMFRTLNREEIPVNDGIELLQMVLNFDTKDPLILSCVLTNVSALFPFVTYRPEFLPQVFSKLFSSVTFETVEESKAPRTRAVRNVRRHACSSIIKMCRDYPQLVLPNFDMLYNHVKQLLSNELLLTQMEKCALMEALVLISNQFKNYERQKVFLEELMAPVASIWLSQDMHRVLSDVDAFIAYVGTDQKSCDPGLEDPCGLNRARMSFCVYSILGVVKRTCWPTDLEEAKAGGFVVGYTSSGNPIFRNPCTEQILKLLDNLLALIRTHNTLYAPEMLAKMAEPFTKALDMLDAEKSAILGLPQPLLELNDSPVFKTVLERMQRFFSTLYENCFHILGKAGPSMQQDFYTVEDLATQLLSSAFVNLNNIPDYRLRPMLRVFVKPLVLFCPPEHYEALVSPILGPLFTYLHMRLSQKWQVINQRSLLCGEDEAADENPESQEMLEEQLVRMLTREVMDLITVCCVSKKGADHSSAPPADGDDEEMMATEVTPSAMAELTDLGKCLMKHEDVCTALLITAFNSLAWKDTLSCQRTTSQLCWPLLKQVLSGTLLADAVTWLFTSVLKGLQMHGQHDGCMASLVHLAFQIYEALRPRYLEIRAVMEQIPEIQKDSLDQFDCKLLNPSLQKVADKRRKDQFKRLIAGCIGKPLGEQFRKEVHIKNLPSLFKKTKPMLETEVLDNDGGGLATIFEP
Sequence of UniProt Q9P253 (Q9P253 whole entry, looked up): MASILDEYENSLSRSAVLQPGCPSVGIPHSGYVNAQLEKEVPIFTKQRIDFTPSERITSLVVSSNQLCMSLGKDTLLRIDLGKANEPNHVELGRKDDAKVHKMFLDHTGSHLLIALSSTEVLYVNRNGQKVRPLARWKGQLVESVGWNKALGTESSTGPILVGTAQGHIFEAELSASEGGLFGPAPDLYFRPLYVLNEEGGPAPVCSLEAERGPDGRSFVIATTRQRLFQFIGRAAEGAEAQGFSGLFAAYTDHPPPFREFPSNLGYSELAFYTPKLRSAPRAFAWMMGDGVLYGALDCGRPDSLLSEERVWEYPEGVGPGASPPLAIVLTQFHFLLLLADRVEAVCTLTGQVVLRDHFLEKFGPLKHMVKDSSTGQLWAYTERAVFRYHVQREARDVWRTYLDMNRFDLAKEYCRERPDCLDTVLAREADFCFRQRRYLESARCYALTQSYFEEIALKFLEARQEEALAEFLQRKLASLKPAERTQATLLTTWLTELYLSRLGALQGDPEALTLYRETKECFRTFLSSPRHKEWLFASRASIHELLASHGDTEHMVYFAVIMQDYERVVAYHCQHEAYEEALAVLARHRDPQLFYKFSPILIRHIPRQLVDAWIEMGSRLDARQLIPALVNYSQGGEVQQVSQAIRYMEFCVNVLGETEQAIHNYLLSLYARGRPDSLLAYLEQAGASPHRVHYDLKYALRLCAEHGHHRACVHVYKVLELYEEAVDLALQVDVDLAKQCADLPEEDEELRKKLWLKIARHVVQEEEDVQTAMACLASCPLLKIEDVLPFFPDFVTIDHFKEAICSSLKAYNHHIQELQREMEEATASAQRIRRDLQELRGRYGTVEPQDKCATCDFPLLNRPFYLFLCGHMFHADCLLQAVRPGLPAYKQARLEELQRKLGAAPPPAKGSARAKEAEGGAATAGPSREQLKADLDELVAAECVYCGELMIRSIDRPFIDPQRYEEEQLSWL
Sequence of UniProt A6NHL2 (A6NHL2 whole entry, looked up): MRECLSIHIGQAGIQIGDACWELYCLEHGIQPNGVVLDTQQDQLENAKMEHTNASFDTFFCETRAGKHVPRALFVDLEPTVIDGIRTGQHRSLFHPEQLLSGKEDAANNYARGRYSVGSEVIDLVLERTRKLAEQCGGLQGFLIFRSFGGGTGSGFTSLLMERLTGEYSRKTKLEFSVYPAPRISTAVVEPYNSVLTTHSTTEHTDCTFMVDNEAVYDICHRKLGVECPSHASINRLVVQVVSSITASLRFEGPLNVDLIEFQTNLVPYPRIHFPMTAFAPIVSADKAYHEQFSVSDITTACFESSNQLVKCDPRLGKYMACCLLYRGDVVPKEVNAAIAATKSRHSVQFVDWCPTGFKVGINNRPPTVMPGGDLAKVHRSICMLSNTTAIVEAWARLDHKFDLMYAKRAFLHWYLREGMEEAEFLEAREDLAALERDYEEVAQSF
Sequence of UniProt Q9H6R7 (Q9H6R7 whole entry, looked up): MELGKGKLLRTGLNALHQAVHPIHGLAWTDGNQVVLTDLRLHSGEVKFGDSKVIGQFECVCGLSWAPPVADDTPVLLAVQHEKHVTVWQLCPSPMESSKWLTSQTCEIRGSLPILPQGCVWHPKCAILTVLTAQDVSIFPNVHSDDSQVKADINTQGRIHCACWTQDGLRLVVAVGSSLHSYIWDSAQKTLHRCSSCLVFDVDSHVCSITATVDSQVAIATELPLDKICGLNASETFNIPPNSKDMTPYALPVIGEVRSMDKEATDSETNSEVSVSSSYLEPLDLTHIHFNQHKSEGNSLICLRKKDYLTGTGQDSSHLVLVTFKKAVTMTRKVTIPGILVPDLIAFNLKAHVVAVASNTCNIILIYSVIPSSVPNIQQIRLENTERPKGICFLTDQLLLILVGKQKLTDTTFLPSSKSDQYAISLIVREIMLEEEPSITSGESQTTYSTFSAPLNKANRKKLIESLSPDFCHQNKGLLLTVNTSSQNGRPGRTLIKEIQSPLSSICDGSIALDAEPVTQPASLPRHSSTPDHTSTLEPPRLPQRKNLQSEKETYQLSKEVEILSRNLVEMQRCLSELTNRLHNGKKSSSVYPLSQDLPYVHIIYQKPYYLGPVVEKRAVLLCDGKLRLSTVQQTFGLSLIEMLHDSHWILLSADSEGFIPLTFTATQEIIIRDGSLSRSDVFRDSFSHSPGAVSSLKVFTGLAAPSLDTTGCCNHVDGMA
Sequence of UniProt Q86Y07 (Q86Y07 whole entry, looked up): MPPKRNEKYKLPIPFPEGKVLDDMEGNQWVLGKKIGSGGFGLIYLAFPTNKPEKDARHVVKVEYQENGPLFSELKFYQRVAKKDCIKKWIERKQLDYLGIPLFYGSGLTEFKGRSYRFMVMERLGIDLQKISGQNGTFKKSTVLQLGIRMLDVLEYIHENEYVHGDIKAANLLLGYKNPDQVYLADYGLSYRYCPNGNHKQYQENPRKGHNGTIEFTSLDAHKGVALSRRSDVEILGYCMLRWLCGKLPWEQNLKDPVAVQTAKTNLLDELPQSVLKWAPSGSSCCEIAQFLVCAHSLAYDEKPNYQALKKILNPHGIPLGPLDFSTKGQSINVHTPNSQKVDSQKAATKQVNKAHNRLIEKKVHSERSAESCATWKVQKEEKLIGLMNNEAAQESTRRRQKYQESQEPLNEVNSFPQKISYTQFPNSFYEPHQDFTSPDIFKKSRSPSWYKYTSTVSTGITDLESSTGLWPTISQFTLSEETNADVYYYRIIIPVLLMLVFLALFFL
Sequence of UniProt Q9NUM4 (Q9NUM4 whole entry, looked up): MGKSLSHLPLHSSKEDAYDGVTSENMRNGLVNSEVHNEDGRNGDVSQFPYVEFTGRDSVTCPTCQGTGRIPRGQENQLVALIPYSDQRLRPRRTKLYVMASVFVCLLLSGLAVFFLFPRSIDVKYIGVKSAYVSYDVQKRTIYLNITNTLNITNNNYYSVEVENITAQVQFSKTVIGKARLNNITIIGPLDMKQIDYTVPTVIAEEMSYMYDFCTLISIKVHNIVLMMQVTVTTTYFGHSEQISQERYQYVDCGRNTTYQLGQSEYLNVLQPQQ
Sequence of UniProt Q86WV6 (Q86WV6 whole entry, looked up): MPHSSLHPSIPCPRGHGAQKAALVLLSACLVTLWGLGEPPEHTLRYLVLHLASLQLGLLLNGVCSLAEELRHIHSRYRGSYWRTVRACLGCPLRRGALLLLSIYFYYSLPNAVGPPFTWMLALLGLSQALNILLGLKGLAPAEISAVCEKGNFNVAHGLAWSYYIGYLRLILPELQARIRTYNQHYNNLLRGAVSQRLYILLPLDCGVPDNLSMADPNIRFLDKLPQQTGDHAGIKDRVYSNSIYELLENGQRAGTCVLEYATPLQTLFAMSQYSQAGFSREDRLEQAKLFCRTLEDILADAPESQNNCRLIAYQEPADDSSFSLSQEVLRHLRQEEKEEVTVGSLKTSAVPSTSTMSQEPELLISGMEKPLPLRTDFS

| Target | log2 fold change [1] | log2 fold change [2] | log2 fold change [3] | log2 fold change [4] | log2 fold change [5] | log2 fold change [6] | log2 fold change [7] | log2 fold change [8] | log2 fold change [9] | log2 fold change [10] | log2 fold change [11] | log2 fold change [12] | log2 fold change [13] | log2 fold change [14] | log2 fold change [15] | log2 fold change [16] | log2 fold change [17] | log2 fold change [18] | log2 fold change [19] | log2 fold change [20] |
| --- | --- | --- | --- | --- | --- | --- | --- | --- | --- | --- | --- | --- | --- | --- | --- | --- | --- | --- | --- | --- |
| VPS18 (UniProt Q9P253) | -0.034 | -0.156 | -0.118 | -0.052 | -0.003 | -0.068 | 0.099 | 0.029 | 0.031 | -0.076 | -0.011 | 0.009 | 0.024 | -0.053 | -0.102 | -0.017 | -0.028 | -0.041 | 0.033 | -0.07 |
| USO1 isoform 2 (UniProt O60763) | 0.076 | -0.028 | -0.012 | -0.026 | 0.029 | -0.034 | -0.019 | 0.03 | 0.022 | -0.003 | 0.009 | -0.054 | 0.034 | -0.054 | -0.037 | -0.031 | 0.003 | 0.01 | 0.016 | 0.014 |
| TMEM173 (UniProt Q86WV6) | -0.002 | -0.023 | -0.07 | 0.03 | 0.014 | -0.055 | -0.078 | 0.034 | 0.062 | -0.005 | -0.177 | 0.007 | 0.025 | -0.209 | -0.073 | 0.034 | -0.013 | -0.008 | -0.062 | -0.037 |
| TUBAL3 (UniProt A6NHL2) | -0.074 | -0.054 | 0.058 | -0.003 | -0.125 | -0.069 | -0.51 (active) | 0.067 | 0.187 | -0.057 | -0.037 | -0.058 | -0.064 | -0.218 | 0.048 | 0 | -0.059 | 0.015 | 0.075 | 0.052 |
| WDCP (UniProt Q9H6R7) | -0.039 | -0.034 | 0.054 | -0.032 | 0 | -0.016 | 0.14 | -0.02 | 0.043 | -0.006 | -0.028 | -0.029 | 0.094 | -0.049 | -0.074 | 0.072 | -0.061 | -0.049 | -0.037 | 0.126 |
| VRK2 (UniProt Q86Y07) | -0.036 | 0.075 | 0.4 (active) | 0.014 | -0.102 | 0.106 | -0.039 | -0.017 | -0.001 | -0.092 | -0.009 | 0.075 | 0 | -0.066 | 0.042 | 0.003 | 0.018 | -0.027 | -0.003 | -0.06 |
| TRMT61A (UniProt Q96FX7) | -0.018 | -0.002 | 0.134 | 0.08 | -0.038 | 0.138 | 0.286 | 0.02 | -0.03 | 0.039 | 0.083 | 0.136 | 0.077 | 0.025 | -0.017 | -0.192 | -0.051 | -0.057 | 0.03 | -0.18 |
| TMEM106B (UniProt Q9NUM4) | 0.123 | 0.027 | 0.02 | -0.121 | -0.037 | 0.021 | -0.007 | -0.145 | -0.037 | -0.059 | 0.021 | 0.06 | -0.082 | -0.032 | -0.012 | -0.027 | 0.04 | 0.057 | -0.005 | 0.027 |
| USP14 (UniProt P54578) | -0.007 | -0.013 | -0.047 | 0.033 | 0.012 | -0.064 | -0.025 | -0.01 | 0.044 | -0.021 | 0.023 | -0.035 | 0.04 | -0.051 | -0.057 | -0.008 | 0.007 | -0.043 | 0.031 | 0.026 |
| UTP4 (UniProt Q969X6) | 0.05 | 0.013 | 0.104 | -0.097 | 0.015 | 0.178 | 0.086 | 0.002 | -0.016 | 0.041 | -0.05 | -0.043 | -0.017 | -0.034 | -0.095 | 0.132 | 0 | 0.029 | -0.006 | 0.035 |
| UHRF1BP1 (UniProt Q6BDS2) | 0.011 | 0.049 | -0.043 | 0.016 | -0.013 | -0.064 | -0.007 | 0.048 | -0.012 | 0.017 | -0.025 | 0.079 | 0.161 | -0.029 | -0.033 | 0.104 | 0.045 | 0.037 | 0.038 | 0.032 |
| U2AF1 isoform 2 (UniProt Q01081) | -0.027 | -0.062 | -0.064 | 0.042 | -0.104 | -0.086 | 0.045 | -0.009 | 0.041 | -0.075 | 0.165 | 0.034 | 0.043 | 0.055 | -0.019 | 0.06 | 0.036 | 0.045 | 0 | 0.069 |
| UBE4B isoform 4 (UniProt O95155) | 0.018 | -0.038 | -0.104 | 0.016 | 0.02 | -0.071 | -0.077 | -0.058 | 0.01 | -0.001 | 0.04 | -0.009 | -0.008 | -0.031 | -0.035 | 0.021 | -0.048 | 0.021 | -0.01 | 0.063 |
| TRIP10 (UniProt Q15642) | 0.036 | -0.014 | -0.011 | 0 | 0.027 | -0.029 | 0.006 | 0.046 | 0.038 | -0.005 | 0.054 | 0.01 | -0.007 | -0.061 | -0.026 | 0.083 | -0.014 | -0.04 | 0.021 | 0.033 |
| XPOT (UniProt O43592) | 0.017 | -0.102 | -0.023 | 0.026 | 0.076 | -0.022 | 0.005 | -0.116 | 0.076 | -0.044 | 0.011 | -0.052 | 0.022 | -0.073 | -0.059 | 0.033 | -0.023 | -0.046 | -0.028 | 0.023 |
| XPO5 (UniProt Q9HAV4) | 0 | -0.087 | -0.102 | -0.03 | 0.008 | -0.142 | -0.028 | 0.026 | 0.054 | -0.004 | 0.019 | -0.122 | 0.023 | -0.055 | -0.008 | -0.068 | -0.008 | -0.052 | -0.004 | -0.034 |
